Rab9 prom act: activators of Rab9 promoter | Huh7 Rab9 promoter-luciferase reporter, luminescence, 24 h | Potency, µM (top dose mostly 9.22 µM), for the others: top-dose activation, negative = inhibition, most hits filed as activators | 320,000 compounds, 2.8% hits; further: % of control where 0% means no effect; nearly all actives have a fitted effect of over 60% in size
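Huh7 reporter line, Rab9 promoter upstream of luciferase. Compound exposure 24 h at 37 °C in reduced-serum medium with 10% FBS. Read-out: luminescence.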
ELG1 genotox: inducers of genotoxicity in HEK293T ELG1-luciferase cells; HEK293T ELG1-luciferase reporter, luminescence, 16 h; Potency, µM (series often up to 46 µM), without a hit: top-dose activity change, positive = activation, actives largely listed as activators; 330,000 compounds, 1.3% hits; further: % of control where 0% means no effect; nearly all actives have a fitted effect of over 60% in size
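Reporter readout depends on ELG1 protein level, which increases with genetic stress. After 16 hr compound exposure at 37 °C, luciferase activity was quantified using ONE-Glo.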
FLuc counter: counter-screen for miR-21 project: firefly luciferase inhibitors or activators; P08659; purified FLuc, Km substrates, luminescence inhibition; Potency, µM (series often up to 57.5 µM), for the others: at the highest dose activity change, negative = inhibition, usual class: inhibitors; 360,000 compounds, 6.9% hits; AID 588342;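 further: plate controls were vehicle for no effect and reference inhibitor for full effect; nearly all actives have a fitted effect of over 55% in size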
Target sequence (P08659 whole entry, looked up): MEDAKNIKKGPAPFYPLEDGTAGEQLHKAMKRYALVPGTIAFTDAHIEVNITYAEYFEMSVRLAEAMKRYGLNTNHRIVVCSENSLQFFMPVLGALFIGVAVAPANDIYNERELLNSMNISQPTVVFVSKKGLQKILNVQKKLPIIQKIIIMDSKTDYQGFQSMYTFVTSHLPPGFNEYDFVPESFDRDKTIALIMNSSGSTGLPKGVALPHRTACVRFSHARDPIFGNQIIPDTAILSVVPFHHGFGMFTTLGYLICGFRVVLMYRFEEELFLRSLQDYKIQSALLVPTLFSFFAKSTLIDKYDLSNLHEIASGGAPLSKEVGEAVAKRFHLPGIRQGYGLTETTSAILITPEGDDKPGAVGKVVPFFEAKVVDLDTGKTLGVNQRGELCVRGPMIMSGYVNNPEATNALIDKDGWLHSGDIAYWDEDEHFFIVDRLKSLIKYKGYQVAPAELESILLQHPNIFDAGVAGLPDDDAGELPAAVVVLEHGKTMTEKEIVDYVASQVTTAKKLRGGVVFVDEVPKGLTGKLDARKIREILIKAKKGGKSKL
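Purified P. pyralis luciferase (10nM final) with 10uM D-luciferin and 10uM ATP (Km levels) in 50mM Tris acetate pH 7.5, 10mM Mg acetate, 0.01% Tween-20, 0.05% BSA; qHTS 6-point titration, ~60 µM downward; luminescence read.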
ELG1 repair inh: ELG1-dependent DNA repair inhibition; 330,000 compounds, 2.3% hits; Potency, µM (highest dose often 46.1 µM), for the others: top-dose activity change, negative = inhibition, usual class: inhibitors; HEK293T ELG1-luciferase reporter, luminescence, 16 h; DNA damage induced by 5-fluorouridine; further: on the % scale 0 is the no-effect control and ±100 the full control effect; nearly all actives have a fitted effect of over 55% in size
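Cells (2,000 per well) received 5-fluorouridine plus test compound or DMSO and were incubated 16 hr at 37 °C, 5% CO2. Luciferase activity was read by luminescence 30 min after ONE-Glo addition; signal suppression marked inhibition of damage-induced ELG1 function.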
NPC1 prom act: activates the NPC1 promoter; Potency, µM (titrated, usually from 9.22 µM), for inactives: top-dose activation, usual class: activators; AID 485313; Huh7 NPC1 promoter luciferase reporter, 24 h; 320,000 compounds, 2.4% hits; further: % of control where 0% means no effect; nearly all actives have a fitted effect of over 60% in size
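Luminescence from an NPC1 promoter-driven luciferase reporter in stably transfected Huh7 cells was measured after 24 h compound treatment at 37 °C, followed by 10 min ambient incubation with luciferase detection reagent.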
SMN2 splice enh: SMN2 splice variant enhancement. HEK293 SMN2-luciferase splicing reporter, luminescence, 30-36 h. Potency, µM (series often up to 46.1 µM), without a hit: at the highest dose activity change, positive = activation, usual class: activators. 210,000 compounds, 2.8% hits. AID 1458; further: % of control where 0% means no effect; nearly all actives have a fitted effect of over 55% in size
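qHTS luciferase splicing reporter: luminescence rises when SMN2 exon 7 is included in transfected HEK293 cells. Compound exposure lasted 30-36 h at 37C, with 4.5 mM final sodium butyrate as control, followed by a ONE-Glo read.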
The depositor's hits bear a star. Sampled rows, rich in hits. Any-hit rate of the full collection: about 9.2%. The call rests on the fitted dose curve; in most records, active means well fitted curve in the direction sought with a large enough effect; inconclusive means small, poorly fitted or top-dose-only effect, or another doubt; inactive means no such curve, though single readings can be large; an effect the other way counts as inactive or inconclusive. Potency means the concentration at half of the fitted maximal effect.

Results for CCc1ccc(NC(=O)CSC2=Nc3ccccc3C3=NC(CCC(=O)NCCc4ccccc4)C(=O)N23)cc1 (stereo not drawn) ?
FLuc counter: -10%

What do the screens show for `Cc1cc(C(=O)Nc2cnc3ccccc3c2)ccc1[N+](=O)[O-]`?
Rab9 prom act: 2.2µM*; ELG1 genotox: inconclusive; FLuc counter: inconclusive; ELG1 repair inh: inconclusive; NPC1 prom act: 1.4µM*; SMN2 splice enh: 13µM*

How did CCc1ccc(-c2cc(-c3n[nH]c(=S)n3CC)c3ccccc3n2)cc1 do in these assays?
Rab9 prom act: 24%; ELG1 genotox: 11%; FLuc counter: 1.2µM*; ELG1 repair inh: -11%; NPC1 prom act: 13%; SMN2 splice enh: inconclusive

Results for CC(=O)c1ccc(N2CCN(C(=O)CN3C(=O)NC4(CCCCC4)C3=O)CC2)c(F)c1 ?
Rab9 prom act: 2%; ELG1 genotox: 0%; FLuc counter: 3%; ELG1 repair inh: -13%; NPC1 prom act: -2%

Results for CCOC(=O)c1c(C)[nH]c(N=Nc2ccccc2)c1C ?
Rab9 prom act: inconclusive; ELG1 genotox: 12µM*; FLuc counter: 12µM*; ELG1 repair inh: inconclusive; NPC1 prom act: inconclusive; SMN2 splice enh: 4%

What do the screens show for `CC1CC(C)(C)NC(=S)N1CCCC(=O)Nc1ccc2c(c1)OCCO2` (stereo not drawn)?
Rab9 prom act: inconclusive; ELG1 genotox: inconclusive; FLuc counter: 27µM*; ELG1 repair inh: inconclusive; NPC1 prom act: 0%; SMN2 splice enh: 19%

Results for COc1ccc(C(=O)Nc2cc(OC)nc(OC)n2)cc1 ?
Rab9 prom act: 0.79µM*; ELG1 genotox: inconclusive; FLuc counter: 4.3µM*; ELG1 repair inh: inconclusive; NPC1 prom act: 2.2µM*; SMN2 splice enh: 7.9µM*

How did CCCCn1c(N)c(N(CCOC)C(=O)CN2C(=O)C3CCCCC3C2=O)c(=O)[nH]c1=O (stereo not drawn) do in these assays?
Rab9 prom act: -6%; ELG1 genotox: 1%; FLuc counter: 3%; ELG1 repair inh: 5%; NPC1 prom act: -4%

How did CCOc1ccc(N/C(C)=C/C(=O)c2ccc(C)o2)cc1 do in these assays?
Rab9 prom act: inconclusive; ELG1 genotox: inconclusive; FLuc counter: 6µM*; ELG1 repair inh: inconclusive; NPC1 prom act: inconclusive; SMN2 splice enh: -7%

Results for CSC1=N/C(=C\c2ccc(F)cc2)C(=O)S1 ?
Rab9 prom act: 0%; ELG1 genotox: -5%; FLuc counter: -12%; ELG1 repair inh: 12%; NPC1 prom act: 2%; SMN2 splice enh: -7%

How did Cc1ccc(CNC(=O)Cn2ccn(-c3ccc(F)cc3)c(=O)c2=O)cc1 do in these assays?
FLuc counter: 3%

What do the screens show for `O=C(CS(=O)(=O)c1ccccc1)Nc1nc(-c2ccc(F)cc2)cs1`?
Rab9 prom act: -2%; ELG1 genotox: -2%; FLuc counter: inconclusive; ELG1 repair inh: inconclusive; NPC1 prom act: -6%; SMN2 splice enh: -27%

What do the screens show for `COc1cc(C(CC(=O)Nc2ccc(C)c(F)c2)N2Cc3ccccc3C2=O)cc(OC)c1OC` (stereo not drawn)?
FLuc counter: 2%

Results for CC1CC1C(=O)OCC(=O)Nc1cccc(Br)c1 (stereo not drawn) ?
Rab9 prom act: 0%; ELG1 genotox: 2%; FLuc counter: inconclusive; ELG1 repair inh: 17%; NPC1 prom act: 0%

How did O=C1N[C@@H](c2ccccc2)COC(=O)[C@H](Cc2ccc(F)cc2)CC/C=C/C[C@H]1CC(=O)N(CCO)Cc1ccccc1 do in these assays?
ELG1 genotox: -15%; ELG1 repair inh: inconclusive

What do the screens show for `O=C(NNC(=O)c1ccccc1C(=O)O)c1ccc(O)cc1`?
Rab9 prom act: -5%; ELG1 genotox: 2%; FLuc counter: -17%; ELG1 repair inh: 16%; NPC1 prom act: -3%; SMN2 splice enh: -21%

How did COc1ccc(-c2nc3sc(CCNC(=O)c4ccccc4C)c(C)n3n2)cc1 do in these assays?
FLuc counter: 17µM*

How did CN(C(=O)COC(=O)c1ccc(Cl)s1)C1(C#N)CCCCC1 do in these assays?
Rab9 prom act: 1%; ELG1 genotox: 1%; FLuc counter: 19µM*; ELG1 repair inh: 15%; NPC1 prom act: -7%

Results for NC(=O)COc1ccc2cc(-c3ccccc3)c(=O)oc2c1 ?
Rab9 prom act: 14%; ELG1 genotox: inconclusive; FLuc counter: inconclusive; ELG1 repair inh: inconclusive; NPC1 prom act: 29%

What do the screens show for `Cc1[nH]c2ccccc2c1C(=O)C(=O)N1CCOCC1`?
Rab9 prom act: 3%; ELG1 genotox: 8%; FLuc counter: 4%; ELG1 repair inh: -6%; NPC1 prom act: -7%

Results for O=C(OCc1cccc([N+](=O)[O-])c1)c1cc(=O)[nH]c2ccccc12 ?
Rab9 prom act: -5%; ELG1 genotox: 3%; FLuc counter: 0%; ELG1 repair inh: 3%; NPC1 prom act: -3%; SMN2 splice enh: -21%

How did CC1N=C2c3ccccc3N=C(SCC(=O)NCCc3ccccc3)N2C1=O (stereo not drawn) do in these assays?
FLuc counter: -1%

How did CCc1nnc(NC(=O)c2cccc(C(=O)Nc3nnc(CC)s3)n2)s1 do in these assays?
Rab9 prom act: -42%; ELG1 genotox: -8%; FLuc counter: 19µM*; ELG1 repair inh: 13µM*; NPC1 prom act: -32%; SMN2 splice enh: -95%

What do the screens show for `COc1ccc(-c2ccnc3nc(N4CCOCC4)nn23)cc1`?
Rab9 prom act: 0%; ELG1 genotox: -2%; FLuc counter: -3%; ELG1 repair inh: -23%; NPC1 prom act: -3%; SMN2 splice enh: 13%

Results for N#Cc1ccc(C(=O)Nc2nnc(-c3ccco3)o2)cc1 ?
Rab9 prom act: 8%; ELG1 genotox: -1%; FLuc counter: inconclusive; ELG1 repair inh: 16µM*; NPC1 prom act: 2%; SMN2 splice enh: -29%

How did CN(C)C(=O)N1CCN(c2nc(-c3ccccc3)cs2)CC1 do in these assays?
Rab9 prom act: 1.1µM*; ELG1 genotox: inconclusive; FLuc counter: 3µM*; ELG1 repair inh: inconclusive; NPC1 prom act: 2.2µM*

How did CCN(CC)CCCn1c(-c2ccccc2)nc2c(N3CCOCC3)nc(C)nc21 do in these assays?
SMN2 splice enh: -8%

What do the screens show for `COc1cc(/C=C2\SC(=Nc3ccc(F)cc3)N(c3ccc(F)cc3)C2=O)ccc1OCC(=O)O`?
Rab9 prom act: -8%; ELG1 genotox: -4%; FLuc counter: inconclusive; ELG1 repair inh: -4%; NPC1 prom act: -3%; SMN2 splice enh: -12%
